# Data reported in PubChem BioAssay (NCI).
# The panel holds about 83,000 compounds, 20% with a hit somewhere; the sample as a whole holds those more often.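 The test compound was applied at a single concentration to cells in 96-well plates for 48 hours, and percent growth was recorded.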 The source made the active and inactive calls.
# Tested on: SK-MEL-28 melanoma
# Experiment: NCI-60 one-dose screen, 48 h (100 = growth as untreated, 0 = no growth, -100 = all killed)
# Conditions: 10 µM unless noted
# Description: Growth inhibition of the SK-MEL-28 human tumor cell line is measured as a screen for anti-cancer activity. Cells are grown in 96 well plates and exposed to the test compound for 48 hours. Compounds are tested at a single concentration, which is 10^-5 M for most compounds. The reported endpoint is percent growth (GI% or GIPRCNT), where numbers from 0 - 100% represent growth inhibition, and numbers from -100% - 0 represent cell death. For example, a value of 40 represents 60% growth inhibition. A value of 0 means no net growth occurred over the course of the experiment. A value of -40 indicates 40% of cells at the beginning of the experiment died by the end of the experiment. A value of -100 means all cells are dead at the end of the experiment.
# NCI-60 Human Tumor Cell Lines Screen was performed using the standard one-dose NCI protocol, which is described in more detail at https://dtp.cancer.gov/discovery_development/nci-60/default.htm.
# Compounds with GIPRCNT values below 10 were considered active. Activity score was based on GIPRCNT using the following formula: […]
# Score is 0 for GIPRCNT values of 100 or above, 50 for GIPRCNT values of 0, and 100 for GIPRCNT values of -100.
row,Structure (SMILES),growth
1,O=C(NCCNc1nccc(-n2ccc3cccnc32)n1)c1ccc(C(F)(F)F)cc1,105% (inactive)
2,C=C1CCC2C(C)(CO)C(O)CCC2(C)C1CC(NCc1ccccc1)C1=CCOC1=O (stereo not given),101% (inactive)
3,c1ccc(-c2nnc(-c3ccccn3)s2)nc1,127% (inactive)
4,O=c1ccn(-c2ncnc3nc[nH]c23)cc1,94.6% (inactive)
5,COc1cccc(-c2nc3sccn3c2-c2ccnc(NCCCNS(=O)(=O)c3ccc(F)cc3)c2)c1,52.1% (inactive)
6,O=C(NNC(=O)N1c2ccccc2C=Cc2ccccc21)c1ccccc1,102% (inactive)
7,COc1ccc(Nc2[nH]n3c(=O)cc(C)nc3c2C(N)=O)c(OC)c1,109% (inactive)
8,O=S(=O)(NCCNc1nccc(-c2c(-c3cccc(O)c3)nc3sccn23)n1)c1ccc(F)cc1,43.5% (inactive)
9,COc1ccc(C2=Nn3c(nnc3-n3nc(C)cc3C)SC2)cc1,54.8% (inactive)
10,CN1C=CN(Cc2ccc(-c3ccccn3)nc2)[CH-]1.CN1C=CN(Cc2ccc(-c3ccccn3)nc2)[CH-]1.[Au+3],50.7% (inactive)
11,COc1ccc(NC(=O)c2cc(OC)c(OC)c(OC)c2)cc1O,56% (inactive)
12,FC(F)(F)c1ccccc1-c1cn2c(ccc3ccccc32)n1,81.8% (inactive)
13,NNc1cccc(/C=C/c2ccccc2)cc1=O,81.9% (inactive)
14,COc1ccc(/C(C#N)=C/c2cc(OC)c(OC)c(OC)c2)cc1,52.1% (inactive)
15,CN(C[C@H]1Cc2c(cccc2N2CCN(c3ncccn3)CC2)CN1)[C@H]1CCCc2cccnc21,65.2% (inactive)
16,O=C(NS(=O)(=O)c1ccccc1)n1cc(-c2ccncc2)c(-c2ccc(Cl)c(O)c2)n1,63% (inactive)
17,N[C@@H]1CCN(C(=O)c2cc3cc(Cl)c(F)c(F)c3[nH]2)C1,105% (inactive)
18,NC(N)=N/N=C/c1ccc(-c2ccc(-c3cc(Cl)cc(Cl)c3)s2)cc1,96.5% (inactive)
19,COc1ccc(C(=O)N2NC(=O)/C(=C/c3cn(-c4ccccc4)nc3-c3ccccc3)N=C2c2ccccc2)cc1,105% (inactive)
20,O=C(CN1CCN(c2cc3c(cc2F)c(=O)c(C(=O)N/N=C/c2ccccc2O)cn3C2CC2)CC1)N/N=C\c1ccccc1O,20.7% (inactive)

row,Structure (SMILES),growth
1,O=[N+]([O-])c1cccc(-c2nc3sccn3c2-c2ccnc(NCCCNS(=O)(=O)c3ccc(C(F)(F)F)cc3)n2)c1,49.8% (inactive)
2,COc1ccc(-c2cnnn2-c2nonc2-n2cccc2)cc1OC,67.8% (inactive)
3,C=CCSc1n[nH]c(-c2cccs2)n1,129% (inactive)
4,C=C1c2nc3ccccc3n2C=C(c2ccc(Cl)cc2)N1Cc1ccccc1,147% (inactive)
5,Brc1ccc(-c2[nH]ncc2-c2c[nH]c3ccccc23)cc1,107% (inactive)
6,O=C(c1ccccc1)C1OC1c1ccc([N+](=O)[O-])cc1 (stereo not given),97.4% (inactive)
7,COc1ccc(Nc2[nH]n3c(=O)cc(-c4ccccc4)nc3c2C(=O)Nc2ccc(C)cc2)c(OC)c1,95% (inactive)
8,S=c1[nH]nc(-c2cc3ccc2CCc2ccc(cc2)CC3)n1-c1ccccc1,98.8% (inactive)
9,O=C1/C(=C/c2ccc([N+](=O)[O-])cc2)CN(C(=O)CCN2CCC(=NO)CC2)C/C1=C\c1ccc([N+](=O)[O-])cc1,-30.6% (active)
10,Cc1ccc(-c2cc3nc(C(Cl)Cl)nc(-c4cccnc4)n3n2)cc1,53.2% (inactive)
11,COc1ccc(NC(=O)c2c(Nc3ccc(OC)cc3OC)n[nH]c2N)c(OC)c1,96.6% (inactive)
12,COc1ccc(C(=O)c2cc(OC)c3c(c2)OCO3)cc1O,65.6% (inactive)
13,NC(=N\N=C/c1ccc(O)cc1)/C(N)=N\N=C/c1ccc(O)cc1,88.2% (inactive)
14,COc1cc(NC(N)=NCCC(C)(C)Oc2ccc(C(F)(F)F)cc2)ncc1C#N,-79.2% (active)
15,CCCCCCCC[C@@H](O)CC(=O)N[C@@H](CC(N)=O)C(=O)N[C@@H](CCC(N)=O)C(=O)N[C@@H](CC(=O)c1cc(C)cc(O)c1C(=O)c1c(O)cccc1O)CC(C)C,28.5% (inactive)
16,NC1=NN(O)C2=CC([N+](=O)[O-])C=CC2=N1 (stereo not given),117% (inactive)
17,CC12CCC3C4(C)COC(c5ccco5)OC4CCC3(C)C1CC(C1=CCOC1=O)O2 (stereo not given),106% (inactive)
18,N#Cc1c(Nc2ccccc2)nc2n(c1=O)-c1ccccc1Sc1ccccc1-2,83.8% (inactive)
19,CC12CCCC(CC(=O)c3[nH]c4ccccc4c31)C2 (stereo not given),53% (inactive)
20,CCCCCCCCN(CCCCCCCC)CCCCCCNc1cc(OC)cc2cccnc12,106% (inactive)
